Pf Dd2 inh: P. falciparum Dd2 growth inhibition; activity change, % at 10 µM; SYBR Green, 72 h; hits give low values; 94,000 compounds, 2.3% hits; in the data active = activity change below about -80%
C diff HTS: C. difficile growth inhibition; Clostridium difficile clinical isolate growth, OD600, 24 h; hits give low values; growth activity, negative = inhibition, % at 16 µg/mL (by protocol); 86,000 compounds, 0.25% hits; AID 1259249;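 active = mean growth activity at or below -80% and every replicate also at or below -80%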;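 note: 0% = DMSO wells and -100% = levofloxacin 16 µg/mL wells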
The depositor's hits bear a star; nt = not tested or not shown; ! = not confirmed by another sample. This is a sample that favours compounds with a hit; in the whole collection about 2.3% have one here.

SMILES | Pf Dd2 inh | C diff HTS
Cc1ccc(-c2ccc([C@H]3[C@@H](CO)N4CCCCN(C(=O)Nc5ccccc5)C[C@H]34)cc2)cc1 | -32 | 0
C[C@@H]1CN([C@H](C)CO)C(=O)c2cccc(NC(=O)CCCCCC(=O)Nc3ccccc3N)c2O[C@H]1CN(C)C(=O)Nc1cccc2ccccc12 | -73 | -1
C[C@@H]1CN([C@@H](C)CO)S(=O)(=O)c2ccc(C#CC3(O)CCCC3)cc2O[C@H]1CN(C)C(=O)c1ccccc1 | -86* | -9
CO[C@@H]1CN(C)C(=O)c2cc(NC(=O)C3CC3)ccc2OC[C@H](C)N(Cc2cccc(F)c2)C[C@H]1C | -74 | nt
C[C@@H]1CN([C@H](C)CO)C(=O)c2cc(NC(=O)Nc3cccc4ccccc34)ccc2O[C@@H](C)CCCCO[C@@H]1CN(C)C(=O)C1CCCCC1 | -91* | 0
C[C@@H]1CN([C@H](C)CO)C(=O)c2cc(NC(=O)Nc3ccccc3)ccc2O[C@@H](C)CCCCO[C@@H]1CN(C)Cc1ccc2c(c1)OCO2 | -84* | 19
C/C=C/c1ccc([C@H]2[C@@H](CO)N(C(=O)Cc3cccnc3)[C@H]2CNC(C)=O)cc1 | 12 | 1
COc1ccccc1CN1CC2(C1)[C@H](c1ccccc1)[C@@H](CO)N2Cc1ccccc1 | -90* | 29
COc1ccc(-c2ccccc2[C@@H]2[C@@H](C#N)N(C(=O)NC3CCCCC3)[C@H]2CO)cc1 | -6 | 16
C[C@H]1CCCCO[C@H](CN(C)S(=O)(=O)c2ccc(Cl)cc2)[C@@H](C)CN([C@@H](C)CO)C(=O)c2cc(NC(=O)Cc3ccccc3)ccc2O1 | -81* | 8
CC(C)NC(=O)Nc1cccc2c1O[C@@H](CN(C)C(=O)Nc1cccc3ccccc13)[C@@H](C)CN([C@H](C)CO)C2=O | -9 | -1
C[C@H]1CN([C@@H](C)CO)C(=O)CCCn2cc(nn2)CO[C@H]1CN(C)C(=O)Nc1ccccc1C(F)(F)F | -32 | -4
CN(C)C(=O)c1ccc(-c2cccc(-c3nc(C(=O)NC4CCCC4)cc4c3[C@@H](CCO)N([S@](=O)C(C)(C)C)C4)c2)cc1 | -74 | nt
Cc1noc(C)c1NC(=O)Nc1ccc2c(c1)C(=O)N([C@H](C)CO)C[C@@H](C)[C@H](CN(C)Cc1ccc3c(c1)OCO3)OCCCC[C@H](C)O2 | -13 | 4
CCC(=O)N1CC2(CN(C(=O)Cc3ccccc3)C2)c2c(n(C)c3cc(OC)ccc23)[C@@H]1CO | -37 | 2
C[C@H](CO)N1C[C@H](C)[C@H](CN(C)Cc2ccc(O)cc2)OCc2cnnn2CCCC1=O | -15 | 3
COc1ccc(S(=O)(=O)N(C)C[C@H]2OCCCC[C@@H](C)Oc3ccc(NC(=O)Cc4ccccc4)cc3C(=O)N([C@@H](C)CO)C[C@H]2C)cc1 | -71 | 7
CN1CCCCN2[C@@H](CO)[C@H](c3ccc(-c4ccccc4)cc3)[C@@H]2C1 | 24 | -10
Cc1cc(C(=O)Nc2cccc3c2O[C@@H](CN(C)Cc2ccc(Cl)c(Cl)c2)[C@@H](C)CN([C@H](C)CO)C3=O)n(C)n1 | -9 | 3
COc1ccc(CN(C)C[C@H]2OCCCC[C@@H](C)Oc3ccc(NC(=O)Nc4cccc5ccccc45)cc3C(=O)N([C@H](C)CO)C[C@H]2C)cc1 | -87* | -11
Cc1noc(C)c1S(=O)(=O)Nc1ccc2c(c1)C(=O)N([C@H](C)CO)C[C@H](C)[C@@H](CN(C)C(=O)Nc1ccccc1)OCCCC[C@H](C)O2 | 3 | -3
Cc1ccc(-c2ccc([C@@H]3[C@@H](CO)N4CCCCN(C(=O)Nc5cccc(F)c5)C[C@@H]34)cc2)cc1 | -20 | 65
CCCC#Cc1ccc2c(c1)O[C@@H](CN(C)Cc1ccccn1)[C@H](C)CN([C@H](C)CO)S2(=O)=O | nt | 1
CO[C@@H]1CN(C)C(=O)c2ccc(NC(=O)C3CCOCC3)cc2OC[C@@H](C)N(C(=O)C2CCOCC2)C[C@H]1C | 2 | 2
O=C(C[C@@H]1CC[C@@H]2[C@H](COC[C@H](O)CN2C(=O)Nc2ccc(Cl)c(Cl)c2)O1)NC1CCC1 | nt | -101*!
SMILES | Pf Dd2 inh | C diff HTS
COc1ccc(CN(C)C[C@@H]2OCCCC[C@H](C)Oc3ccc(NC(=O)Nc4cccc5ccccc45)cc3C(=O)N([C@@H](C)CO)C[C@H]2C)cc1 | -80 | -57
C[C@H]1CN([C@@H](C)CO)C(=O)Cc2cc(NC(=O)Nc3ccc(C(F)(F)F)cc3)ccc2O[C@H]1CN(C)S(=O)(=O)c1cn(C)cn1 | -19 | -5
COc1cccc(-c2ccc3c(c2)[C@H]2[C@H](CCN2C(=O)C2CCCC2)[C@H](CO)N3)c1 | -80 | 3
CO[C@@H]1CN(C)C(=O)c2ccc(NC(=O)Nc3cccc(F)c3)cc2OC[C@@H](C)N(C(C)=O)C[C@H]1C | -62 | nt
N#Cc1cccc(-c2ccc([C@H]3[C@@H](CO)N[C@@H]3CNC(=O)C3CCCC3)cc2)c1 | -16 | 3
COc1ccc(CN2C[C@H](C)[C@H](OC)CN(C)C(=O)c3cc(NC(=O)c4nc5ccccc5s4)ccc3OC[C@@H]2C)cc1 | -83* | nt
O=C(C[C@H]1C[C@@H]2c3cc(NC(=O)Nc4ccccc4)ccc3O[C@@H]2[C@H](CO)O1)NCc1ccccc1 | -88* | 1
COc1ccccc1NC(=O)N1CCCCN2[C@@H](CO)[C@H](c3ccc(C#CC4CC4)cc3)[C@@H]2C1 | -79 | 29
COc1ccc(NC(=O)Nc2ccc3c(c2)C(=O)N([C@@H](C)CO)C[C@H](C)[C@@H](CN(C)CC2CC2)OCCCC[C@H](C)O3)cc1 | -90* | nt
COc1ccc(C#Cc2ccc([C@H]3[C@H]4CN(C(=O)c5ccc(F)cc5)CC(=O)N4[C@H]3CO)cc2)cc1 | -85* | -2
COc1ccc(S(=O)(=O)N2CC[C@@H]3[C@H]2c2cc(C#Cc4ccccc4OC)ccc2N[C@@H]3CO)cc1 | -83* | 0
Cc1noc(C)c1S(=O)(=O)Nc1ccc2c(c1)C(=O)N([C@H](C)CO)C[C@H](C)[C@H](CN(C)Cc1ccc(C(=O)Nc3ccccc3N)cc1)O2 | -74 | 8
O=C(C[C@H]1CC[C@H]2[C@@H](COC[C@H](O)CN2C(=O)Nc2ccc(Cl)c(Cl)c2)O1)NCc1ccncc1 | -7 | -97*!
C[C@@H]1CN([C@H](C)CO)C(=O)c2cc(-c3cncnc3)cnc2O[C@H]1CN(C)C(=O)c1cccc(F)c1 | 36 | -1
C[C@@H]1CCCCO[C@@H](CN(C)Cc2ccc(C(=O)Nc3ccccc3N)cc2)[C@@H](C)CN([C@H](C)CO)C(=O)c2cc(NS(C)(=O)=O)ccc2O1 | -71 | 1
C[C@H]1CN([C@@H](C)CO)C(=O)Cc2cc(NS(=O)(=O)c3ccc(Cl)cc3)ccc2O[C@@H]1CN(C)C(=O)Nc1ccc2c(c1)OCO2 | 27 | nt
C[C@H](CO)N1C[C@H](C)[C@@H](CN(C)Cc2ccc(-c3ccccc3)cc2)Oc2c(NC(=O)c3ccc(-c4nccs4)cc3)cccc2C1=O | -86* | 3
CCCC(=O)N1CCC2(CC1)CN(C(=O)c1ccc(F)cc1)[C@@H](CO)c1[nH]c3cc(OC)ccc3c12 | -60 | 11
C[C@H]1CN([C@@H](C)CO)C(=O)Cc2cc(NS(=O)(=O)c3ccc(Cl)cc3)ccc2O[C@H]1CN(C)Cc1ccccc1 | -40 | -1

Assay outcomes deposited in PubChem by Broad Institute.
